Measurements reported in the supplement of paper PMC8387472.

Key:
Conditions in all cases: mESC; 2uM; 72 h treatment, harvest day 5
[1] = compound: Cc1cc(C)nc(SCC(=O)Nc2ncc(Cc3cccc4ccccc34)s2)n1; assay: fraction of edited reads among all mapped reads; higher = more Cas9 editing
[2] = compound: Cc1ccc(C(=O)NCCCCCC(=O)Nc2ccccc2N)cc1; assay: as above
[3] = compound: Cc1cccc(CC(=O)N2CCc3c2ccc(-c2cn(C)c4ncnc(N)c24)c3F)n1; assay: as above
[4] = compound: NC(=O)c1ccc2nc(-c3ccc(Oc4ccc(Cl)cc4)cc3)[nH]c2c1 [Chk 2 inhibitor II (BML-277)]; assay: as above
Tucidinostat (Chidamide) = compound: Nc1cc(F)ccc1NC(=O)c1ccc(CNC(=O)/C=C/c2cccnc2)cc1 [Tucidinostat (Chidamide)]; assay: as above
Pemetrexed = compound: Nc1nc2[nH]cc(CCc3ccc(C(=O)N[C@@H](CCC(=O)O)C(=O)O)cc3)c2c(=O)[nH]1 [Pemetrexed]; assay: as above
[5] = compound: Nc1ncnc2c1c(-c1cnc3[nH]ccc3c1)nn2C1CCCC1; assay: as above
[6] = compound: O=C(c1cccc(Cl)c1F)N1CCN(Cc2cccc(Nc3nccs3)n2)CC1; assay: as above
Kenpaullone = compound: O=C1Cc2c([nH]c3ccc(Br)cc23)-c2ccccc2N1 [Kenpaullone]; assay: as above
Genistein = compound: O=c1c(-c2ccc(O)cc2)coc2cc(O)cc(O)c12 [Genistein]; assay: as above
[7] = compound: O=c1cc(N2CCOCC2)oc2c(-c3ccc4c(c3)OCCO4)csc12; assay: as above
Mercaptopurine (6-MP) = compound: S=c1[nH]cnc2nc[nH]c12 [Mercaptopurine (6-MP)]; assay: as above
[8] = compound: S=c1nc[nH]c2nc[nH]c12 [6-Mercaptopurine (6-MP) Monohydrate]; assay: as above
[9] = compound: CC(=O)O/N=C1\C(=O)N(Cc2cc(Cl)ccc2Cl)c2ccc(Cl)cc21; assay: fraction of microhomology deletions among edited reads; higher = more MH deletions
[10] = compound: CC(C)(C#N)c1ccc(N2C(=O)OCc3cnc4ccc(-c5cnc6ccccc6c5)cc4c32)cc1; assay: as above
[11] = compound: CCCCOc1c(C(=O)c2c(F)cc(C)cc2F)c[nH]c2nncc1-2; assay: as above
[12] = compound: CCN1CCN(CC(=O)Nc2ccc(-c3cccc4c(=O)cc(N5CCOCC5)oc34)c3sc4ccccc4c23)CC1; assay: as above
[13] = compound: CCc1c2c(nc3ccc(OC(=O)N4CCC(N5CCCCC5)CC4)cc13)-c1cc3c(c(=O)n1C2)COC(=O)[C@]3(O)CC [Irinotecan HCl Trihydrate]; assay: as above
[14] = compound: CCn1c(=O)c(-c2ccc(Cl)cc2Cl)cc2cnc(Nc3ccc(N4CCNCC4)c(F)c3)nc21; assay: as above
[15] = compound: CNc1ccc([N+](=O)[O-])c(Nc2ccc3[nH]ncc3c2)n1; assay: as above

Row | Target | fraction of edited reads among all mapped reads [1] | fraction of edited reads among all mapped reads [2] | fraction of edited reads among all mapped reads [3] | fraction of edited reads among all mapped reads [4] | fraction of edited reads among all mapped reads (Tucidinostat (Chidamide)) | fraction of edited reads among all mapped reads (Pemetrexed) | fraction of edited reads among all mapped reads [5] | fraction of edited reads among all mapped reads [6] | fraction of edited reads among all mapped reads (Kenpaullone) | fraction of edited reads among all mapped reads (Genistein) | fraction of edited reads among all mapped reads [7] | fraction of edited reads among all mapped reads (Mercaptopurine (6-MP)) | fraction of edited reads among all mapped reads [8] | fraction of microhomology deletions among edited reads [9] | fraction of microhomology deletions among edited reads [10] | fraction of microhomology deletions among edited reads [11] | fraction of microhomology deletions among edited reads [12] | fraction of microhomology deletions among edited reads [13] | fraction of microhomology deletions among edited reads [14] | fraction of microhomology deletions among edited reads [15]
1 | 42.0 (DMSO control at this site: 1-bp insertion 0.145, MH deletion 0.655, edited 0.132) GGGCTAAACCTATGAGCACAGTAGAACTAAGGGTGGGTGGTGTAGCTAAAGAACTTGACCA | 0.241 | 0.15 | 0.193 | 0.167 | 0.115 | 0.127 | 0.135 | 0.107 | 0.251 | 0.18 | 0.0994 | 0.171 | 0.109 | 0.699 | 0.678 | 0.696 | 0.734 | 0.672 | 0.706 | 0.633
2 | 35.0 (DMSO control at this site: 1-bp insertion 0.01, MH deletion 0.72, edited 0.098) CCACTTTTAGAGAGGGTGAAAATCATCAGTTATCATCAGGGCAACAAATTGCTTTCTCCTA | 0.179 | 0.117 | 0.147 | 0.122 | 0.0981 | 0.104 | 0.108 | 0.0696 | 0.209 | 0.151 | 0.0645 | 0.127 | 0.0862 | 0.754 | 0.761 | 0.781 | 0.788 | 0.732 | 0.729 | 0.732
3 | 5.0 (DMSO control at this site: 1-bp insertion 0.214, MH deletion 0.567, edited 0.105) CGCTGACCCGAGACCTACGCGAACCGAAATCGGCGACCGGTGCGCAAGCAGGGCTGGCGTC | 0.215 | 0.121 | 0.171 | 0.149 | 0.108 | 0.124 | 0.116 | 0.0928 | 0.248 | 0.157 | 0.0695 | 0.151 | 0.0997 | 0.593 | 0.605 | 0.588 | 0.705 | 0.563 | 0.617 | 0.552
4 | 22.0 (DMSO control at this site: 1-bp insertion 0.573, MH deletion 0.229, edited 0.045) CTGATGGTTGAAGGATTTAGCCGGGGTCCTAGACGCCGGGGTCCTAGACGAAAGGGCCACG | 0.0884 | 0.0476 | 0.0695 | 0.0586 | 0.0454 | 0.056 | – | 0.0278 | 0.117 | 0.0556 | 0.0255 | 0.0686 | 0.0558 | 0.159 | 0.162 | 0.122 | 0.296 | 0.125 | 0.168 | 0.117
5 | 25.0 (DMSO control at this site: 1-bp insertion 0.017, MH deletion 0.774, edited 0.143) GGGCCTGAATGGTGTGGACATCTACTCGCTGGTGAGCTGGTGACTGAAAACATTCAGTGGC | 0.278 | 0.159 | 0.228 | 0.194 | 0.14 | 0.16 | 0.15 | 0.109 | 0.31 | 0.203 | 0.105 | 0.193 | 0.126 | 0.806 | 0.772 | 0.766 | 0.787 | 0.759 | 0.783 | 0.778
6 | 44.0 (DMSO control at this site: 1-bp insertion 0.181, MH deletion 0.512, edited 0.123) ACACATACCTTCTTCGAGGCAGCCAGCATGATGAGACAGGTCTCCCACAAACACATCGTGT | 0.232 | 0.141 | 0.191 | 0.167 | 0.124 | 0.138 | 0.124 | 0.11 | 0.265 | 0.167 | 0.091 | 0.173 | 0.13 | 0.553 | 0.526 | 0.528 | 0.637 | 0.469 | 0.547 | 0.506
7 | 26.0 (DMSO control at this site: 1-bp insertion 0.518, MH deletion 0.262, edited 0.026) AGGGCGCGCCCCACGCACTCTGCGGCAAGTCCCTCTGCGGCAAGTCCTCGGCCCGGAAGAC | 0.0413 | 0.0319 | 0.0384 | 0.0384 | 0.0295 | 0.0225 | 0.0266 | 0.0221 | 0.0413 | 0.0338 | 0.0106 | 0.04 | 0.0282 | 0.289 | 0.324 | 0.27 | 0.54 | 0.29 | 0.331 | 0.256
8 | 23.0 AGAACAAAGCGCTCATATAACGATATGGGGGGTTATGGGGGGTTGAATTGCTTCAGCACGA | – | – | – | – | – | – | – | 0.94 | – | – | – | – | – | – | – | – | – | – | – | 0.88
9 | 17.0 (DMSO control at this site: 1-bp insertion 0.112, MH deletion 0.348, edited 0.058) CCATAGCGCGATAAATATGACGGCTCATCCTGTATGACGGCTCATCCTGTATCAACTGTCC | 0.123 | 0.0669 | 0.086 | 0.0753 | 0.0619 | 0.0836 | 0.0703 | 0.0546 | 0.184 | 0.0864 | 0.037 | 0.0873 | 0.069 | 0.396 | 0.391 | 0.416 | 0.509 | 0.411 | 0.358 | 0.402
10 | 28.0 (DMSO control at this site: 1-bp insertion 0.035, MH deletion 0.77, edited 0.142) TGGTTCTTCCTTTGTAGAGAGTGTTCATCTGGGAATCTGGGACTTGGATGAGACAATCATT | 0.267 | 0.152 | 0.212 | 0.19 | 0.126 | 0.14 | 0.153 | 0.11 | 0.297 | 0.198 | 0.0926 | 0.18 | 0.117 | 0.789 | 0.793 | 0.767 | 0.818 | 0.763 | 0.774 | 0.774
